Reference: PubChem BioAssay (NCI)
The panel holds about 79,000 compounds, 15% with a hit somewhere; the sample as a whole holds those more often. Activity calls are given as the source filed them. No stated cut-off is given here; in the data, active means growth inhibition above about 70%; inactive means the rest.

Key:
[1] = NCI Yeast Anticancer Drug Screen. Data for the rad52 strain (AID 147);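 further: 0% = growth of vehicle-treated control cultures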; conditions: S. cerevisiae rad52 mutant growth inhibition, active compounds read high
How it was run: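 Here a repair-compromised yeast strain receives each compound; its growth is then quantified and normalised to vehicle-only controls.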

[2] = NCI Yeast Anticancer Drug Screen. Data for the wt1 strain (AID 149);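 further: 0% = growth of vehicle-treated wt1 cultures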; conditions: S. cerevisiae wt1 strain (SPY 50644) growth inhibition, active compounds read high
How it was run: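 Measured: growth of wt1 yeast under compound versus vehicle treatment, reported as inhibition.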

[3] = NCI Yeast Anticancer Drug Screen. Data for the mgt1 strain (AID 153); conditions: S. cerevisiae mgt1 mutant growth inhibition, active compounds read high
How it was run: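 Measured: inhibition of mgt1 yeast growth by compound, normalized to vehicle-treated cultures.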

[4] = NCI Yeast Anticancer Drug Screen. Data for the rad50 strain (AID 155);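 further: 0% = growth of vehicle-only cultures of the same strain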; conditions: S. cerevisiae rad50 strain growth inhibition, active compounds read high
How it was run: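 Growth of the mutant yeast was measured after compound exposure and referenced to vehicle-treated cultures.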

[5] = NCI Yeast Anticancer Drug Screen. Data for the mec2-1 strain (AID 157); conditions: S. cerevisiae mec2-1 strain, active compounds read high
How it was run: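 Using mec2-1 yeast: add compound, measure growth, express inhibition versus vehicle-treated cultures.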

[6] = NCI Yeast Anticancer Drug Screen. Data for the rad14 strain (AID 159);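 further: 0% = growth of vehicle-treated control cultures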; conditions: S. cerevisiae rad14 strain growth inhibition, active compounds read high
How it was run: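 Here, inhibition of yeast growth was measured after compound exposure, using a strain with a genetic defect in DNA damage repair and vehicle-treated cultures as the reference.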

[7] = NCI Yeast Anticancer Drug Screen. Data for the sgs1 mgt1 strain (AID 161);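 further: 0% = growth of cultures given vehicle only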; conditions: S. cerevisiae sgs1 mgt1 strain, active compounds read high
How it was run: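 Compounds are added to genetically altered yeast, and growth is compared with cultures given vehicle alone to give percent inhibition.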

[8] = NCI Yeast Anticancer Drug Screen. Data for the CLN2oe strain (AID 163);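 further: 0% = growth of vehicle-only control cultures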; conditions: S. cerevisiae CLN2oe strain, active compounds read high
How it was run: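 Whole-cell yeast growth assay. A strain engineered for altered cell-cycle control received compound, and inhibition relative to vehicle-treated cultures was recorded.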

[9] = NCI Yeast Anticancer Drug Screen. Data for the cln2 rad14 strain (AID 165);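 further: 0% = growth equal to vehicle treated cultures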; conditions: S. cerevisiae cln2 rad14 strain, active compounds read high
How it was run: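 Yeast strain cln2 rad14, bearing defects in cell cycle control and DNA repair, serves as the test system; values reflect growth inhibition compared with vehicle.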

[10] = NCI Yeast Anticancer Drug Screen. Data for the bub3 strain (AID 167); conditions: S. cerevisiae bub3 mutant strain, active compounds read high
How it was run: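 Whole-cell yeast assay. The mutant strain was incubated with compounds, and growth inhibition was determined by comparison with vehicle-treated cells.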

[11] = NCI Yeast Anticancer Drug Screen. Data for the wt2 strain (AID 169);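 further: 0% = growth of vehicle-treated yeast cultures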; conditions: S. cerevisiae wt2 strain growth inhibition, active compounds read high
How it was run: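 Treated yeast vs. vehicle-treated yeast: growth inhibition determined.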

[12] = NCI Yeast Anticancer Drug Screen. Data for the mlh1 strain (AID 171);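 further: 0% = growth of vehicle-treated control cultures of the same strain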; conditions: S. cerevisiae mlh1 strain growth inhibition, active compounds read high
How it was run: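 A yeast strain with a defined genetic lesion serves as the test organism. Cultures receive compound or vehicle, and growth is measured.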

[13] = NCI Yeast Anticancer Drug Screen. Data for the mlh1 rad18 strain (AID 175); conditions: S. cerevisiae mlh1 rad18 strain growth inhibition, active compounds read high
How it was run: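 Steps: expose repair-defective yeast to compound; measure growth; express inhibition against vehicle-treated controls.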

[14] = NCI Yeast Anticancer Drug Screen. Data for the rad50EPP+ strain (AID 151);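 further: 0% = growth of vehicle-treated control cultures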; conditions: S. cerevisiae rad50 mutant strain, active compounds read high
How it was run: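 Read-out is yeast growth inhibition relative to vehicle; cells used were the rad50EPP+ strain.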

[15] = NCI Yeast Anticancer Drug Screen. Data for the sgs1 strain (AID 173);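 further: 0% = growth of vehicle-only control cultures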; conditions: S. cerevisiae sgs1 mutant, active compounds read high
How it was run: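 A genetically defined yeast mutant is incubated with the test compound, and its growth is compared to that of the same strain given vehicle.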

[16] = NCI Yeast Anticancer Drug Screen. Data for the rad18 strain (AID 177); conditions: S. cerevisiae rad18 mutant growth inhibition, active compounds read high
How it was run: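 Measured value is growth inhibition of a yeast strain bearing a DNA repair alteration, referenced to vehicle-treated cells.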

[17] = at 5.0 µM (retest, dose inferred, filed as 0.5)
[18] = at 50.0 µM (retest, dose inferred, filed as 5.0)

Measured: growth inhibition

CC1(C)CC(=O)C(C=NC(=S)C(N)=S)=C(O)C1
active: [3]; at 100.0 µM 84% | [5]; at 50.0 µM 74.1% | [5]; at 100.0 µM 91% | [8]; at 100.0 µM 96% | [10]; at 100.0 µM 91% | [12]; at 100.0 µM 91% | [13]; [18] 75%
inactive: [1]; at 1.2 µM -47% | [1]; at 3.7 µM -57% | [1]; at 11.0 µM -63% | [1]; at 33.0 µM -49% | [1]; at 100.0 µM 69% | [2]; at 1.2 µM -30% | [2]; at 3.7 µM -39% | [2]; at 11.0 µM -37% | [2]; at 33.0 µM -16% | [2]; at 100.0 µM 21% | [3]; at 1.2 µM -13% | [3]; at 3.7 µM 0% | [3]; at 11.0 µM 3% | [3]; at 33.0 µM 21% | [4]; at 1.2 µM -15% | [4]; at 3.7 µM -14% | [4]; [17] -26% | [4]; at 11.0 µM -13% | [4]; at 33.0 µM 6% | [4]; [18] 14% | [4]; at 50.0 µM 15.5% | [4]; at 100.0 µM 69% | [5]; at 1.2 µM -40% | [5]; at 3.7 µM -34% | [5]; [17] -6% | [5]; at 11.0 µM -41% | [5]; at 33.0 µM -19% | [5]; [18] 22% | [6]; at 1.2 µM -18% | [6]; at 3.7 µM -7% | [6]; at 11.0 µM -16% | [6]; at 33.0 µM -18% | [6]; at 100.0 µM 19% | [7]; [17] -2% | [7]; [18] 8% | [7]; at 50.0 µM 35.5% | [8]; at 1.2 µM -35% | [8]; at 3.7 µM -25% | [8]; at 11.0 µM -30% | [8]; at 33.0 µM -10% | [9]; [17] 23% | [9]; [18] 32% | [9]; at 50.0 µM 10.3% | [10]; at 1.2 µM -30% | [10]; at 3.7 µM -20% | [10]; [17] 18% | [10]; at 11.0 µM -24% | [10]; at 33.0 µM -31% | [10]; [18] 38% | [10]; at 50.0 µM 6.15% | [11]; at 1.2 µM -47% | [11]; at 3.7 µM -52% | [11]; at 11.0 µM -59% | [11]; at 33.0 µM -41% | [11]; at 100.0 µM 20% | [12]; at 1.2 µM -31% | [12]; at 3.7 µM -26% | [12]; at 11.0 µM -9% | [12]; at 33.0 µM 6% | [13]; [17] -7% | [13]; at 50.0 µM 45.2%

CCCCCCCSCC1C(=O)C23C(O)C1CCC2C12COC3(O)C(O)C1C(C)(C)CCC2O (centres undefined)
inactive: [2]; at 1.2 µM 16% | [2]; at 3.7 µM 5% | [14]; at 1.2 µM 26% | [14]; at 3.7 µM 27% | [14]; at 11.0 µM 32% | [14]; at 33.0 µM 28% | [14]; at 100.0 µM 6% | [3]; at 1.2 µM 20% | [3]; at 3.7 µM 20% | [4]; at 1.2 µM 13% | [4]; at 3.7 µM 16% | [4]; [17] -12% | [4]; at 11.0 µM 66% | [5]; at 1.2 µM 23% | [5]; at 3.7 µM 15% | [5]; [17] 2% | [5]; at 11.0 µM 67% | [6]; at 1.2 µM -9% | [6]; at 3.7 µM 5% | [7]; [17] 28% | [9]; [17] 54% | [10]; at 1.2 µM 4% | [10]; at 3.7 µM 9% | [10]; [17] 65% | [11]; at 1.2 µM 14% | [11]; at 3.7 µM 0% | [11]; at 11.0 µM 67% | [12]; at 1.2 µM -1% | [12]; at 3.7 µM 23% | [15]; at 1.2 µM 26% | [15]; at 3.7 µM 19% | [13]; [17] 50% | [16]; at 1.2 µM -1% | [16]; at 3.7 µM 2%
active: [2]; at 11.0 µM 82% | [2]; at 33.0 µM 95% | [2]; at 100.0 µM 90% | [3]; at 11.0 µM 88% | [3]; at 33.0 µM 96% | [3]; at 100.0 µM 89% | [4]; at 33.0 µM 93% | [4]; [18] 74% | [4]; at 50.0 µM 87.5% | [4]; at 100.0 µM 81% | [5]; at 33.0 µM 94% | [5]; [18] 97% | [5]; at 50.0 µM 88.2% | [5]; at 100.0 µM 87% | [6]; at 11.0 µM 84% | [6]; at 33.0 µM 95% | [6]; at 100.0 µM 91% | [7]; [18] 95% | [7]; at 50.0 µM 87.8% | [9]; [18] 97% | [9]; at 50.0 µM 85.8% | [10]; at 11.0 µM 78% | [10]; at 33.0 µM 94% | [10]; [18] 97% | [10]; at 50.0 µM 86.2% | [10]; at 100.0 µM 90% | [11]; at 33.0 µM 95% | [11]; at 100.0 µM 93% | [12]; at 11.0 µM 93% | [12]; at 33.0 µM 95% | [12]; at 100.0 µM 91% | [15]; at 11.0 µM 89% | [15]; at 33.0 µM 95% | [15]; at 100.0 µM 84% | [13]; [18] 94% | [13]; at 50.0 µM 88.8% | [16]; at 11.0 µM 89% | [16]; at 33.0 µM 94% | [16]; at 100.0 µM 87%

CCO/C=C1\SC(=S)N(c2ccc(OCC)cc2)C1=O
active: [4]; [18] 79% | [4]; at 100.0 µM 72% | [5]; [18] 86% | [10]; [18] 73% | [10]; at 50.0 µM 72.2% | [13]; [18] 76%
inactive: [2]; at 1.2 µM -36% | [2]; at 3.7 µM -51% | [2]; at 11.0 µM -50% | [2]; at 33.0 µM -34% | [2]; at 100.0 µM -33% | [3]; at 1.2 µM -13% | [3]; at 3.7 µM -6% | [3]; at 11.0 µM -20% | [3]; at 33.0 µM 0% | [3]; at 100.0 µM 45% | [4]; at 1.2 µM -17% | [4]; at 3.7 µM -7% | [4]; [17] 41% | [4]; at 11.0 µM -3% | [4]; at 33.0 µM 36% | [4]; at 50.0 µM 29.7% | [5]; at 1.2 µM -43% | [5]; at 3.7 µM -35% | [5]; [17] 47% | [5]; at 11.0 µM -27% | [5]; at 33.0 µM -41% | [5]; at 50.0 µM 28.2% | [5]; at 100.0 µM 26% | [6]; at 1.2 µM -42% | [6]; at 3.7 µM -41% | [6]; at 11.0 µM -40% | [6]; at 33.0 µM -2% | [6]; at 100.0 µM 8% | [7]; [17] -7% | [7]; [18] 44% | [7]; at 50.0 µM 33.5% | [8]; at 1.2 µM -8% | [8]; at 3.7 µM -1% | [8]; at 11.0 µM 4% | [8]; at 33.0 µM 21% | [8]; at 100.0 µM 57% | [9]; [17] 26% | [9]; [18] 60% | [9]; at 50.0 µM 21.1% | [10]; at 1.2 µM -7% | [10]; at 3.7 µM -4% | [10]; [17] 9% | [10]; at 11.0 µM -9% | [10]; at 33.0 µM 32% | [10]; at 100.0 µM 58% | [12]; at 1.2 µM -8% | [12]; at 3.7 µM -12% | [12]; at 11.0 µM -18% | [12]; at 33.0 µM -14% | [12]; at 100.0 µM -10% | [15]; at 1.2 µM -35% | [15]; at 3.7 µM -39% | [15]; at 11.0 µM -34% | [15]; at 33.0 µM -33% | [15]; at 100.0 µM 32% | [13]; [17] 29% | [13]; at 50.0 µM 57.5% | [16]; at 1.2 µM -37% | [16]; at 3.7 µM -31% | [16]; at 11.0 µM -32% | [16]; at 33.0 µM -21% | [16]; at 100.0 µM 18%
